Consider eight compounds from PubChem BioAssay (Tox21).

A short description of assay [1]: qHTS assay to identify aromatase inhibitors - cell viability counter screen (AID 743084).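 Also: cells stimulated with testosterone during compound exposure; nearly all actives have a fitted effect of over 55% in size.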 Also: potency is read from the fitted curve at half-maximal effect. Background: qHTS replaces the single test concentration by a dilution series.
The target in assay [2] is Aryl hydrocarbon receptor (Homo sapiens) (UniProt P35869). As to the kind of experiment: qHTS assay to identify small molecule that activate the aryl hydrocarbon receptor (AhR) signaling pathway (AID 743085). Also: nearly all actives have a fitted effect of over 15% in size. Also: potency is read from the fitted curve at half-maximal effect.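 As to activation: HG2L7.5c1 human HepG2 liver cells with stably integrated DRE-driven firefly reporter; series mostly up to about 70 µM.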 The gist of the method:
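24 h compound exposure, 37C, HepG2-derived HG2L7.5c1 cells with DRE-responsive luciferase. Readouts: fluorescence viability, then luminescence at room temperature after 30 min.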

A short description of assay [3]: qHTS assay to identify small molecule that activate the aryl hydrocarbon receptor (AhR) signaling pathway - cell viability counter screen (AID 743086). Also: series mostly up to about 70 µM; nearly all actives have a fitted effect of over 45% in size. The gist of the method: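 Cytotoxicity counter screen: CellTiter-Fluor signal (30 min, 37 C) in 4000 HepG2 cells/well carrying the DRE-luciferase reporter, following 24 h compound exposure at 37 C.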
For assay [4], the target named is Peroxisome proliferator-activated receptor gamma (Homo sapiens) (UniProt P37231). Put plainly: qHTS assay to identify small molecule agonists of the peroxisome proliferator-activated receptor gamma (PPARg) signaling pathway (AID 743094; active = well fitted activation curve with a large enough effect in the signal ratio in the repeat runs, not every such curve was filed as active; the % refers to the signal ratio). The gist of the method:
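GeneBLAzer PPARg UAS-bla HEK293H cells were plated, rested 5 h, then exposed to compounds for 17 h at 37C. Beta-lactamase activity was read by LiveBLAzer B/G FRET substrate fluorescence after 1 h at room temperature.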

The target is the same in assay [5]. As to the kind of experiment: qHTS assay to identify small molecule antagonists of the peroxisome proliferator-activated receptor gamma (PPARg) signaling pathway (AID 743191; calls by dose curve; also: nearly all actives have a fitted effect of over 30% in size; also: potency is read from the fitted curve at half-maximal effect). A digest of the protocol:
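Beta-lactamase reporter under UAS control in HEK293H PPARg-bla cells; compound treatment 17 h at 37C. Read-out: fluorescence intensity after 1 h room-temperature incubation with LiveBLAzer B/G FRET substrate.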

Assay [6] in a line: qHTS assay to identify small molecule antagonists of the peroxisome proliferator-activated receptor gamma (PPARg) signaling pathway - cell viability counter screen (AID 743194). Also: nearly all actives have a fitted effect of over 55% in size. Also: potency is read from the fitted curve at half-maximal effect. Particulars: Potency: co-treated with 50 nM rosiglitazone unless noted. A digest of the protocol: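 Viability was measured as CellTiter-Glo luminescence in GeneBLAzer PPARg UAS-bla HEK293H cells. These cells had been exposed 17 h at 37 C to compounds together with rosiglitazone at 50 nM final, with the beta-lactamase readout taken in the same wells.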

A short description of assay [7]: qHTS assay for small molecule agonists of the antioxidant response element (ARE) signaling pathway (AID 743202; active = well fitted activation curve with a large enough effect in the signal ratio in the repeat runs, not every such curve was filed as active; the % refers to the signal ratio). The gist of the method: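 An ARE-responsive beta-lactamase gene stably integrated in HepG2 cells serves as reporter. After 5 h plating and 16 h compound incubation at 37 C, fluorescence of the B/G FRET substrate was measured.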
A short description of assay [8]: qHTS assay for small molecule agonists of the antioxidant response element (ARE) signaling pathway - cell viability counter screen (AID 743203; calls by dose curve; also: nearly all actives have a fitted effect of over 55% in size; also: potency is read from the fitted curve at half-maximal effect). The gist of the method: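 ARE-bla HepG2 cells were plated, rested 5 h at 37C/5% CO2, then exposed to compounds in DMSO for 16 h. Viability was read as CellTiter-Glo luminescence after 30 min at room temperature, in the same wells as the ARE screen.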

A short description of assay [9]: qHTS assay for small molecule activators of the heat shock response signaling pathway - cell viability counter screen (AID 743209). Also: nearly all actives have a fitted effect of over 50% in size. A digest of the protocol:
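HSE-bla HeLa cells plated overnight, then exposed to Tox21 compounds (23 nL in DMSO) for 5 h at 37 C. After the bla reporter read, CellTiter-Glo was added in the same wells and luminescence read after 30 min at room temperature.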

Assay [10] can be described thus: qHTS assay to identify small molecule agonists of the peroxisome proliferator-activated receptor delta (PPARd) signaling pathway - cell viability counter screen (AID 743211). Also: nearly all actives have a fitted effect of over 55% in size. Also: potency is read from the fitted curve at half-maximal effect. The gist of the method: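 Luminescent ATP viability assay (CellTiter-Glo, 30 min RT) in UAS-bla HEK293H cells carrying the PPAR delta reporter construct, 3000 cells/well, after a 17 h compound treatment at 37 C.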

The target of assay [11] is Peroxisome proliferator-activated receptor delta (Homo sapiens) (UniProt Q03181). Put plainly: qHTS assay to identify small molecule agonists of the peroxisome proliferator-activated receptor delta (PPARd) signaling pathway (AID 743212; calls by dose curve). A digest of the protocol: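 HEK293H UAS-bla reporter cells, human PPARd system; compounds delivered in DMSO after 5 h plating, then at 37 C. Beta-lactamase FRET read, 2 h RT substrate step.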
Peroxisome proliferator-activated receptor delta (Homo sapiens), sequence (Q03181 whole entry, looked up): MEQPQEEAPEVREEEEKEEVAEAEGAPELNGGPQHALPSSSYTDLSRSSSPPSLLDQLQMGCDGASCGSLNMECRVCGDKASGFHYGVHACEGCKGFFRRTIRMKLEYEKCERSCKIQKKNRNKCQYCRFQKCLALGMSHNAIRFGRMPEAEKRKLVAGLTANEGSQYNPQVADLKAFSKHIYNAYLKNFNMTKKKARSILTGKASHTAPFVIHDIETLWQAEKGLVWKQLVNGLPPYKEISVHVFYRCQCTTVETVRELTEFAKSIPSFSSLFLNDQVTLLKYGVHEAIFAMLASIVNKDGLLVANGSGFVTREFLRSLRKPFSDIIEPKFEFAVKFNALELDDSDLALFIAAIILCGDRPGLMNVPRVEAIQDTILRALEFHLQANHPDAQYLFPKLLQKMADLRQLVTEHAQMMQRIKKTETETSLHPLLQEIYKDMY

The target is the same in assay [12]. Put plainly: qHTS assay to identify small molecule antagonists of the peroxisome proliferator-activated receptor delta (PPARd) signaling pathway (AID 743215; active = well fitted inhibition curve with a large enough effect in the signal ratio in the repeat runs, not every such curve was filed as active; the % refers to the signal ratio;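 also: cells stimulated with agonist L165041 at 300 nM final during compound exposure; series mostly up to about 62 µM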). A digest of the protocol: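 PPARd-bla HEK293H cells (UAS-bla reporter) preincubated 5 h, then given compound plus 300 nM final L165041 agonist for 17 h at 37 C. Beta-lactamase activity read by LiveBLAzer B/G FRET substrate fluorescence after 2 h at room temperature.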

A short description of assay [13]: qHTS assay to identify small molecule agonists of the farnesoid-X-receptor (FXR) signaling pathway - cell viability counter screen (AID 743218). Also: nearly all actives have a fitted effect of over 45% in size. Also: potency is read from the fitted curve at half-maximal effect. A digest of the protocol: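 FXR-UAS-bla HEK 293T cells exposed to compounds for 16 h at 37C. Cytotoxicity read in the same wells by CellTiter-Glo luminescence after 30 min at room temperature, following the beta-lactamase FRET read.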

The nature of assay [14]: qHTS assay to identify small molecule antagonists of the farnesoid-X-receptor (FXR) signaling pathway - cell viability counter screen (AID 743221; active = well fitted cell-killing curve with a large enough effect in the repeat runs, not every such curve was filed as active; also: nearly all actives have a fitted effect of over 50% in size; also: potency is read from the fitted curve at half-maximal effect). A digest of the protocol: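 In GeneBLAzer FXR-UAS-bla HEK 293T cells stimulated with 50 uM chenodeoxycholic acid (final), compounds acted for 16 h at 37 C. Viability was assessed afterwards by CellTiter-Glo luminescence.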
The target of assay [15] is Vitamin D3 receptor (Homo sapiens) (UniProt P11473). As to the kind of experiment: qHTS assay to identify small molecule agonists of the vitamin D receptor (VDR) signaling pathway (AID 743222; calls by dose curve). The gist of the method:
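VDR-bla cells plated 4 h at 37 C, then exposed to compounds for 16 h at 37 C. Beta-lactamase reporter activity measured by fluorescence after 2 h room-temperature loading with LiveBLAzer B/G FRET substrate.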

Assay [16] deals with Bile acid receptor (Homo sapiens) (UniProt Q96RI1). Put plainly: qHTS assay to identify small molecule antagonists of the farnesoid-X-receptor (FXR) signaling pathway (AID 743217; active = well fitted inhibition curve with a large enough effect in the signal ratio in the repeat runs, not every such curve was filed as active; the % refers to the signal ratio). The gist of the method:
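FXR-UAS-bla HEK 293T cells (beta-lactamase reporter) given compound plus chenodeoxycholic acid (50 uM final), 16 h at 37C. LiveBLAzer B/G FRET substrate added for 2 h at room temperature; fluorescence read.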

Assay [17] has the same target. Put plainly: qHTS assay to identify small molecule agonists of the farnesoid-X-receptor (FXR) signaling pathway (AID 743220; active = well fitted activation curve with a large enough effect in the signal ratio in the repeat runs, not every such curve was filed as active; the % refers to the signal ratio). The gist of the method:
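Beta-lactamase reporter under UAS control in GeneBLAzer FXR HEK 293T cells (5000/well) measured with LiveBLAzer FRET substrate after 2 h at room temperature. Compound exposure lasted 16 h at 37C.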

Assay [18] has as its target Vitamin D3 receptor (Homo sapiens) (UniProt P11473). As to the kind of experiment: qHTS assay to identify small molecule antagonists of the vitamin D receptor (VDR) signaling pathway (AID 743223; active = well fitted inhibition curve with a large enough effect in the signal ratio in the repeat runs, not every such curve was filed as active; the % refers to the signal ratio; also: potency is read from the fitted curve at half-maximal effect). A digest of the protocol:
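Agonist 1alpha,25-dihydroxyvitamin D3 (3 nM in well) was added with each compound to VDR-bla cells preincubated 4 h. Cells stood 16 h at 37C, then FRET substrate 2 h at room temperature; fluorescence intensity recorded.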

The nature of assay [19]: qHTS assay to identify small molecule antagonists of the peroxisome proliferator-activated receptor delta (PPARd) signaling pathway - cell viability counter screen (AID 743213). Also: nearly all actives have a fitted effect of over 50% in size. The gist of the method: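 Cytotoxicity counter screen: CellTiter-Glo luminescence read 30 min after addition, in the same wells as the reporter assay. There, PPARd UAS-bla HEK293H cells (3000/well) were treated 17 h at 37 C with compound and 300 nM L165041.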

The nature of assay [20]: qHTS assay for small molecule activators of the heat shock response signaling pathway (AID 743210; active = well fitted activation curve with a large enough effect in the signal ratio in the repeat runs, with a control signal flat, not every such curve was filed as active; the % refers to the signal ratio;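 also: HeLa cells with beta-lactamase reporter driven by heat shock elements; series mostly up to about 63 µM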). The gist of the method: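 In HSE-bla HeLa cells, 5 h compound incubation (37 C) precedes addition of LiveBLAzer B/G substrate; after 2.5 h at room temperature, fluorescence intensity indicates reporter induction.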

Values joined by “and” are separate entries in the source; they are usually repeats but may differ in a detail not shown here. Equal values may be shown once. Records with an inconclusive call do not appear. Where a structure was tested more than once in an assay, its records may differ in their call. Active and inactive are the calls of the source. Unless noted, calls follow the shape of the dose curve; as a rule, active = well fitted curve in the direction sought with a large enough effect in the repeat runs; inconclusive = weak or mixed curves; inactive = no such curve, though single readings can be large; an effect the other way counts as inactive or inconclusive.

Peroxisome proliferator-activated receptor gamma (Homo sapiens), sequence (P37231 whole entry, looked up): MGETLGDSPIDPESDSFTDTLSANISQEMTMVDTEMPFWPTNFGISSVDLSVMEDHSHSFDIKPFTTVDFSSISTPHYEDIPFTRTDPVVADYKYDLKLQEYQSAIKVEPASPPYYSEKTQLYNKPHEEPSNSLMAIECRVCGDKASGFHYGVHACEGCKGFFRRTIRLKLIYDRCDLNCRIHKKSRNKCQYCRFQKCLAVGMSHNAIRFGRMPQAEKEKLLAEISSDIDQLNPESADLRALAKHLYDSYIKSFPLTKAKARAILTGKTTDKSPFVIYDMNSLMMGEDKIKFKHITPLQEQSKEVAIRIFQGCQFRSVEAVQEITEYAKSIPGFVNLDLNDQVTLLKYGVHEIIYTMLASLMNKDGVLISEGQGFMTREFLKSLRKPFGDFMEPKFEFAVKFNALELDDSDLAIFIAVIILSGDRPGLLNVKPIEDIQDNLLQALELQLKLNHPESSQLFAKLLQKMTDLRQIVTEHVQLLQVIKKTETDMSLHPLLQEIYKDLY
Bile acid receptor (Homo sapiens), sequence (Q96RI1 whole entry, looked up): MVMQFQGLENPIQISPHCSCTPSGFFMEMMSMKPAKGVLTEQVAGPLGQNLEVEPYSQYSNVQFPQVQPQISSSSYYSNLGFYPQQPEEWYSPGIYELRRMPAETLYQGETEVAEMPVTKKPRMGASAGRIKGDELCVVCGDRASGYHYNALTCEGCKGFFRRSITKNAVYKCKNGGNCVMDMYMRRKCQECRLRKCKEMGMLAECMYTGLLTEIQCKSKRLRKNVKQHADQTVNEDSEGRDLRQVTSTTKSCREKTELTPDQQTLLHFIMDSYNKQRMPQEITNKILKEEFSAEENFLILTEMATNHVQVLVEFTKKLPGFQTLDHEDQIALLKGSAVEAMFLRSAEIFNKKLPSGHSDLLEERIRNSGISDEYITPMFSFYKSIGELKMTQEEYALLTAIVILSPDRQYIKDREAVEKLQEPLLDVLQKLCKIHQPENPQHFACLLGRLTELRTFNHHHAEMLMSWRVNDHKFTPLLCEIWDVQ
Aryl hydrocarbon receptor (Homo sapiens), sequence (P35869 whole entry, looked up): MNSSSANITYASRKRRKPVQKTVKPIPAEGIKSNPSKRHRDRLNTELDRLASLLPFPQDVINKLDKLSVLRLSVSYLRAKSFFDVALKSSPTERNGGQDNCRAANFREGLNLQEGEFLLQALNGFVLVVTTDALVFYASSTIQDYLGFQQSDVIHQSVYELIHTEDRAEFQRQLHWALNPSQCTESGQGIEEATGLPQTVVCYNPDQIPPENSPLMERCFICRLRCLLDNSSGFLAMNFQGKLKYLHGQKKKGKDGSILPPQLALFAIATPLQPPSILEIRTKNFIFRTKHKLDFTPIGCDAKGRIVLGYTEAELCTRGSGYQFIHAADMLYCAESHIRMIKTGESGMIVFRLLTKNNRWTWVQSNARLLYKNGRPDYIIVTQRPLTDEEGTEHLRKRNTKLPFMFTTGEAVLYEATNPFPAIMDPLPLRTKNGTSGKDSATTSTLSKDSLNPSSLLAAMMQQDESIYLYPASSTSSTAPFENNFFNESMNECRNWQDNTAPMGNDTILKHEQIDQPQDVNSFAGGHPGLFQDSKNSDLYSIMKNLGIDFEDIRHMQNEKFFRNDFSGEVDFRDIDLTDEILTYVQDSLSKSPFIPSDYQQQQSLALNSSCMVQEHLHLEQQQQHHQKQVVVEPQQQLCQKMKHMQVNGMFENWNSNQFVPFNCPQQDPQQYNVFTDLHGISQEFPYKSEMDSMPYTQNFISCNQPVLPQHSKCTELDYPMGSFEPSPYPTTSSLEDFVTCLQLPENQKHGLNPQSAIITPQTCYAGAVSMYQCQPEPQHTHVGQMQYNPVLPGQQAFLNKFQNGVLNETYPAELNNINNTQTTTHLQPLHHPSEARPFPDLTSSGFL
Vitamin D3 receptor (Homo sapiens), sequence (P11473 whole entry, looked up): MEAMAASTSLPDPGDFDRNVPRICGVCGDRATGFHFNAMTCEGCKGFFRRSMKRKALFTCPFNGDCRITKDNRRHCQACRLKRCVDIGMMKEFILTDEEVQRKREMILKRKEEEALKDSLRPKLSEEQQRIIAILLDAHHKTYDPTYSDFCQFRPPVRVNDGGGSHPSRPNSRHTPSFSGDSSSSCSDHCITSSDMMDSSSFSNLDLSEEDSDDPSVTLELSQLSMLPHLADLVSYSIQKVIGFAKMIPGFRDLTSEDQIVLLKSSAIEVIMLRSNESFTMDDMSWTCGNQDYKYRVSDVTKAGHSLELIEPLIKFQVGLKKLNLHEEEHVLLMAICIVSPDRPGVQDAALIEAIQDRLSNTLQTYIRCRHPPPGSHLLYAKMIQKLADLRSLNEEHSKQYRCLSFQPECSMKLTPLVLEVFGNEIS

As for `Cc1nnc(NS(=O)(=O)c2ccc(N)cc2)s1`, the Potency entry in assay [1], in [2], in assay [3], in assay [4], in assay [5] and in [6] was “inactive” each time. Further, the Potency entry in [7], in [8], in assay [9], in [10], in assay [11] and in [12] was “inactive” each time. In addition, the Potency result in assay [13] and in assay [14] was “inactive” throughout. Moreover, in [15], the compound was classed as inactive.
For the compound `C=C(CC(=O)O)C(=O)O`, the Potency result in assay [1], in assay [2], in assay [3], in [4], in [5] and in [6] was “inactive” throughout. Further, the Potency result in assay [7], in [8], in assay [9], in assay [10], in [11] and in assay [12] was “inactive” in each case. Further, the Potency result in [16], in assay [13], in assay [17], in assay [14] and in assay [18] was “inactive” throughout. For the same compound, the compound was called inactive in [15].
With `Cc1ccncc1`, the Potency entry in assay [1], in assay [2], in assay [3], in assay [4], in assay [5] and in assay [6] was “inactive” throughout. The Potency entry in [7], in assay [8], in assay [9], in [10], in assay [19] and in assay [13] was “inactive” each time. Also, the Potency entry in assay [14] and in [18] was “inactive” in each case. In [15], the compound was called inactive.
On to `CN=C(NC#N)NCCSCc1nc[nH]c1C`, for which the Potency result in assay [1], in assay [2], in [3], in assay [4], in [5] and in assay [6] was “inactive” throughout. Moreover, the Potency entry in [7], in assay [8], in assay [9], in assay [20], in assay [10] and in assay [11] was “inactive” in each case. Besides, the Potency result in assay [19], in assay [12], in assay [16], in assay [13], in [17] and in assay [14] was “inactive” throughout. Besides, the Potency result in assay [18] is “inactive”. Moreover, in [15], the compound was called inactive.
With `N#CCC(=O)O`, the Potency entry in [1], in assay [2], in [3], in [4], in assay [5] and in [6] was “inactive” throughout. Besides, the Potency result in [7], in assay [8], in assay [9], in assay [20], in [10] and in [11] was “inactive” each time. In addition, the Potency result in assay [19], in assay [12], in [13], in assay [14] and in assay [18] was “inactive” throughout. Moreover, the outcome in [15] was inactive.
In the case of `CCCN(CCC)C(=O)SCC`, the Potency result in assay [1], in assay [2], in assay [4], in assay [5], in [6] and in assay [7] was “inactive” each time. In addition, the Potency result in assay [8], in assay [9], in assay [20], in [10], in [19] and in [13] was “inactive” each time. Further, the Potency entry in assay [14] and in assay [18] was “inactive” in each case. In [15], the compound was called inactive.
Turning to `CCCCC(CC)COC(=O)c1ccc(C(=O)OCC(CC)CCCC)cc1` (stereo not given), the Potency result in assay [1], in [2], in [4], in assay [5], in [6] and in [7] was “inactive” each time. The Potency entry in assay [8], in [9], in assay [20], in assay [10], in assay [11] and in assay [12] was “inactive” each time. Moreover, the Potency result in [16], in assay [13], in assay [17] and in assay [14] was “inactive” each time.
On to `c1cnc2c(c1)ccc1cccnc12`, for which the Potency is 5.5 µM (active) in [1]; 55 µM (active) and 54.5 µM (active) and inactive in assay [2]; 1.56 µM (active) in assay [5]; 1.23 µM (active) in assay [6]; 5.45 µM (active) in assay [8]; 698 nM (active) and 1.95 µM (active) and 692 nM (active) in assay [10]. Moreover, the Potency entry in assay [13] is “inactive and 1.55 µM (active)”; in [14], 24.8 µM (active) and 776 nM (active) and 174 nM (active); in assay [18] it was 3.89 µM (active). Besides, the Potency result in assay [3], in [4] and in [9] was “inactive” in each case. Moreover, in [15], the outcome was inactive.
